# Screening data: PubChem BioAssay, Sanford-Burnham Center for Chemical Genomics
# SENP7 block: inhibitors of human SENP7 protease. Q9BQF6. recombinant SENP7, Z-RLRGG-aminoluciferin luminescence, 40 min. inhibition, % at 5 µM. 1.5% of 330,000 active. AID 434973;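 active = inhibition above about 50% at the single test dose, limit read from the data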;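 also: plate controls were DMSO with enzyme for no effect and no enzyme buffer wells for full effect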
# C8 TRAIL sens: sensitizes caspase-8 expressing cells to TRAIL; NB7+C8 cells + TRAIL, ATPlite viability luminescence; inhibition (viability loss, TRAIL sensitization), % at 10 µM; 1% of 360,000 active;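 active = compounds causing at least 50% loss of cell viability in the single-dose screen, relative to plate controls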
# SENP6 inh: inhibitors of human SENP6 protease; Recombinant SENP6 catalytic domain, aminoluciferin luminescence; inhibition, % at 10 µM; 1.8% of 330,000 active; AID 2599;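 active = inhibition above about 50% at the single tested dose, limit read from the data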;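 also: plate controls were DMSO wells with enzyme for no effect and DMSO wells lacking enzyme for full effect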
# Target sequence (Q9GZR1 628-1112 limits assumed): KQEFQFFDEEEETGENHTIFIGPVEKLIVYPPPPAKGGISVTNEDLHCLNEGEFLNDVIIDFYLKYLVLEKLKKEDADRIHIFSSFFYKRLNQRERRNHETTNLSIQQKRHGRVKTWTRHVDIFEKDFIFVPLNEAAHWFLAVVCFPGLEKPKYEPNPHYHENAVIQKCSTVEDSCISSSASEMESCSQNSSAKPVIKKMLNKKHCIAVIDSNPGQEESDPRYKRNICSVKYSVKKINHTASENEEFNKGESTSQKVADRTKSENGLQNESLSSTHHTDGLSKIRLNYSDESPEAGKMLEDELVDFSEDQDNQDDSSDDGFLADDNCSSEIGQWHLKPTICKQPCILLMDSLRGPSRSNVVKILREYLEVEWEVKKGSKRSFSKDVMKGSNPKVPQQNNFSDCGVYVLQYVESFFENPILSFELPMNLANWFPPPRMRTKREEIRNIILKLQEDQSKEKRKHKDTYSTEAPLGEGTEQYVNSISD
# SENP8 block-1: inhibitors of human SENP8 protease; Q96LD8; purified SENP8, Z-RLRGG-aminoluciferin cleavage, luminescence; inhibition, % at 10 µM; 1.2% of 330,000 active; in the data active = inhibition above about 50%
# Target sequence (Q96LD8 whole entry, looked up): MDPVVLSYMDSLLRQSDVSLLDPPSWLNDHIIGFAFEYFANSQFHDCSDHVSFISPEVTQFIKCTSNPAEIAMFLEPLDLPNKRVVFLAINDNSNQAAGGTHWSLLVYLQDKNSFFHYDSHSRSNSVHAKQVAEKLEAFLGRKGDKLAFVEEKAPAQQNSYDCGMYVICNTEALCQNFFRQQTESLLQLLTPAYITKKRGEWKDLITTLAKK
# PPC-1+TRAIL kill: compounds killing PPC-1 cancer cells with TRAIL present (potentiator screen, no TRAIL-free arm); cell killing (% activity), % at 4 µM or 5 µM; 0.41% of 220,000 active; AID 1443; PPC-1 cells + TRAIL, ATPLite viability luminescence;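 active = cell killing above 50% in the first pass at 4 µM, then a duplicate retest at 5 µM averaging 50% or more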;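 also: plate controls were cells with TRAIL plus DMSO for no effect and medium-only wells lacking cells for full effect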
# SENP8 block-2: inhibitors of human SENP8 protease. Q96LD8. recombinant SENP8, Nedd8 substrate fluorescence. inhibition, % at 20 µM. 0.64% of 360,000 active. AID 602440; in the data active = inhibition mostly above about 40%, no sharp cut-off; inactive = mostly below about 27%
# SENP8 confirm: human SENP8 inhibition, confirmed | shares compounds with SENP7 block | Recombinant SENP8, Z-RLRGG-aminoluciferin luminescence, 60 min | inhibition, % at 12.5 µM | 40% of 6,200 active;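 active = mean inhibition across replicates above about 50%, limit read from the data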
# SENP6 confirm: human SENP6 inhibition, confirmed | shares compounds with SENP7 block | recombinant SENP6, Z-RLRGG-aminoluciferin luminescence | inhibition, % at 12.5 µM | 58% of 6,200 active | AID 488915
# SENP7 conf: human SENP7 inhibition, confirmed | recombinant SENP7, Z-RLRGG-aminoluciferin luminescence, 40 min | shares compounds with SENP7 block | AID 488917 | 69% of 6,200 active | inhibition, % at 12.5 µM
# Casp3 SENP sel: selectivity test for SENP inhibitors: human caspase-3 inhibition; 60% of 6,200 active; shares compounds with SENP7 block; purified caspase-3, Z-DEVD-aminoluciferin luminescence, 60 min; inhibition, % at 12.5 µM;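 active = mean inhibition above about 50%, limit read from the data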;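 also: plate controls were enzyme with DMSO for no effect and wells without caspase-3 for full effect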
# SENP luc ctr: interferes with luciferase luminescence in SENP counter-screen; shares compounds with SENP7 block; Pre-incubated SENP8/Z-RLRGG-aminoluciferin, luciferase luminescence interference; inhibition, % at 12.5 µM; 39% of 6,200 active; AID 488919;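 active = mean inhibition above about 50% when retested at one dose, limit read from the data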;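 also: plate controls were DMSO wells with completed reaction for no effect and substrate without enzyme for full effect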
# An asterisk follows results filed as active; . = not tested or not shown. Only some compounds are listed: those with a hit (about 3% of all), similar ones and a draw of the others.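 The calls were made as follows, unless noted: active = mean inhibition above about 50% in the one-dose retest (limit read from the data); inactive = the rest.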
SMILES,SENP7 block,C8 TRAIL sens,SENP6 inh,SENP8 block-1,PPC-1+TRAIL kill,SENP8 block-2,SENP8 confirm,SENP6 confirm,SENP7 conf,Casp3 SENP sel,SENP luc ctr
O=C(NNC(=S)Nc1ccc(OC(F)F)cc1)c1cc2c(s1)CCCC2,5.9,0.6,-7.4,2.8,3.8,-94.1,.,.,.,.,.
C=CCNC1=C(Cl)C(=O)N(Cc2ccccc2)C1=O,-4.7,1.2,-11.1,-7.6,.,-37.2,.,.,.,.,.
Cc1ccc2c(c1)Cc1nc3ccccc3nc1-2,99.8*,58.9*,98.0*,96.4*,49.6,-299.7,-4.8,98.9*,103.2*,97.6*,68.2*
CC(=O)Nc1nc2cc3c(cc2s1)OCO3,56.3*,-18.7,68.5*,39.9,-23.3,5.1,44.1,52.6*,86.5*,82.9*,25.7
CCOc1cccc(/C=C2\NC(=S)N(c3ccccc3)C2=O)c1O,86.5*,24.6,91.9*,91.0*,26.0,10.3,82.7*,97.9*,102.5*,94.5*,68.9*
O=C(Nc1ccc(Oc2ccc3ccccc3c2)cc1)c1ccco1,0.3,11.1,4.5,-3.2,6.7,24.2,.,.,.,.,.
CS(=O)(=O)Oc1ccc(/C=N/NC(=O)c2ccncc2)cc1,2.0,-3.6,6.8,-9.3,24.8,0.0,.,.,.,.,.
O=C(/C=C/c1cccs1)Nc1sc2c(c1C(=O)O)CCCC2,8.1,-10.0,73.7*,55.4*,.,20.4,27.2,65.8*,80.6*,58.1*,70.8*
CC1=NN(C(N)=S)C(=O)C1N=Nc1ccc(Cl)cc1 (stereo not drawn),76.7*,-0.5,88.5*,86.4*,.,32.9,-1.2,72.2*,35.1,29.8,14.4
CCn1cnc2cc(NCc3ccc(OC)cc3)ccc21,-4.3,5.9,-8.9,-6.6,0.4,-300.3,.,.,.,.,.
CC1(C)N=C(N)N=C(N)N1c1cc(Cl)ccc1Cl,.,-5.8,.,.,.,13.3,.,.,.,.,.
CCCCOCCCNC(=O)c1ccc2c(c1)OCO2,1.0,-2.5,-10.2,3.5,-2.5,-1.8,.,.,.,.,.
O=[N+]([O-])c1ccccc1CSc1nc2ccccc2o1,8.5,26.1,54.7*,29.4,-9.0,17.3,18.3,13.6,49.2,7.0,8.8
CC(C)(C)NS(=O)(=O)c1ccc(CCC(=O)NCc2ccccn2)cc1,-6.0,-6.2,6.4,7.1,.,14.5,.,.,.,.,.
O=c1c(-c2ccc(F)cc2)coc2c3c(ccc12)OCCO3,76.0*,0.7,-11.7,-3.6,-12.9,6.7,12.2,7.7,13.1,16.3,5.6
COc1ccc(-c2cc(-c3ccccc3O)[nH]n2)cc1OC,88.3*,16.9,79.7*,78.4*,-8.3,10.5,92.7*,92.5*,100.7*,68.6*,92.6*
Clc1ccc(-n2nnc(-c3cccnc3Cl)n2)cc1Cl,56.7*,17.1,20.7,3.8,20.9,4.5,-12.1,-4.5,14.0,8.9,0.3
Cc1ccc(C(C)C)cc1OCC(=O)Nc1ccc(N2CCCCC2)cc1,-2.7,3.3,-7.0,-5.7,.,10.7,.,.,.,.,.
Cc1ccc(Cl)cc1NS(=O)(=O)c1ccccc1,.,-14.2,.,.,.,-0.3,.,.,.,.,.
Cc1ccccc1/C(N)=N/OC(=O)c1ccc(F)cc1,80.8*,24.2,73.9*,60.7*,22.3,10.1,69.8*,71.6*,93.2*,89.5*,75.4*
CCN(CC)C(=O)c1[nH]cnc1C(=O)NC1CCN(C(=O)OC(C)(C)C)CC1,-5.7,-7.4,-28.1,-11.2,.,13.0,.,.,.,.,.
CC(=O)O[C@@H](Cc1ccc(O)cc1)C(=O)CC(C)C,.,7.6,.,.,.,21.1,.,.,.,.,.
O=C(NCCNC(=O)c1cccnc1)c1ccc(Br)cc1,-3.0,5.4,-2.4,-1.5,.,4.4,.,.,.,.,.
N#Cc1ccccc1COC(=O)c1ccc2c(c1)OCCO2,28.0,-8.1,61.4*,31.3,.,5.3,59.2*,52.0*,78.0*,42.7,37.4
COC(=O)c1cc(S(=O)(=O)N2CCN(c3cccc(Cl)c3)CC2)c[nH]1,7.7,2.4,-7.9,2.3,.,8.5,.,.,.,.,.
SMILES,SENP7 block,C8 TRAIL sens,SENP6 inh,SENP8 block-1,PPC-1+TRAIL kill,SENP8 block-2,SENP8 confirm,SENP6 confirm,SENP7 conf,Casp3 SENP sel,SENP luc ctr
O=C(CN(C(=O)c1csnn1)c1cccc(Cl)c1)NC1CCCCC1,2.6,11.2,39.3,8.0,.,1.6,.,.,.,.,.
COCCN(C(=O)CSc1cc(C)c2ccccc2n1)c1c(N)n(CC(C)C)c(=O)[nH]c1=O,2.5,-14.3,-6.1,-1.2,.,2.3,.,.,.,.,.
O=C(NC(=S)Nc1ccc(S(=O)(=O)Nc2nccs2)cc1)c1ccccc1,-1.9,20.0,64.3*,31.5,-10.6,14.3,59.9*,59.4*,80.1*,61.0*,61.2*
CNC(C)C#Cc1ccc2c(=O)c3cc(C)c(C)cc3oc2c1 (stereo not drawn),-3.7,17.1,93.1*,66.6*,.,-316.5,33.0,22.9,47.4,30.5,70.8*
Cc1ccc(-n2nnc(-c3cccnc3Cl)n2)cc1,76.3*,61.1*,74.3*,51.5*,39.9,11.5,35.8,51.7*,42.2,37.6,16.9
COc1cccc(NC(=O)c2ccc3c(c2)OCO3)c1,96.1*,53.2*,92.8*,88.1*,.,28.9,-0.7,90.3*,99.5*,95.1*,89.8*
COc1ccc(-c2cn(CCC(=O)O)c(C)n2)cc1,24.6,12.2,85.3*,80.6*,.,8.8,-8.3,84.9*,94.0*,26.8,40.4
COc1ccc2c(c1)CCc1c(C(=O)NC3CCCCC3)noc1-2,86.2*,5.4,33.2,0.1,20.5,16.2,-24.1,-11.3,-0.2,3.6,-3.0
O=C1CCC(=O)N1c1ccc(-c2nc3sc4c(c3c(=O)o2)CCC4)cc1,-15.1,-5.2,-45.1,-20.3,8.3,-22.1,.,.,.,.,.
Cc1ccc(OCc2nc(-c3ccccc3)no2)c(C)c1,44.6,3.3,55.1*,24.6,-0.6,13.8,32.8,35.5,55.7*,16.9,26.0
O=C(Nc1ccc(-c2noc(-c3cccs3)n2)cc1)c1cccnc1,54.5*,10.1,38.3,20.4,-5.1,7.4,5.1,40.6,68.4*,25.6,7.0
O=C(NC(=S)Nc1ccc(Br)cn1)c1cncc(Br)c1,-11.9,15.8,-0.3,-3.8,0.7,-0.1,.,.,.,.,.
CC1CC(C)CN(CC(=O)Nc2cc(S(=O)(=O)N3CCOCC3)ccc2N2CCCC2)C1 (stereo not drawn),8.7,7.5,9.8,-1.0,.,1.3,.,.,.,.,.
CN(CCO)c1cc(N2CCCCC2)c2nonc2c1[N+](=O)[O-],-7.3,3.8,16.3,-7.5,5.9,27.4,.,.,.,.,.
